Screening results deposited in PubChem BioAssay by National Center for Advancing Translational Sciences (NCATS).
KinaseGlo FLuc: Counterscreen for Luciferase (Kinase-Glo TM) Inhibition. Luciferin 4-monooxygenase (Photuris pensylvanica), Q27757. Kinase-Glo luciferase, ATP luminescence, 8 min. Potency, µM (top dose mostly 38.3 µM), for inactives: at the top dose activity change, negative = inhibition, most hits filed as inhibitors. 200,000 tested, 0.28% active. AID 1379, 2008; further: nearly all actives have a fitted effect of over 60% in size
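Luminescence was the read-out, taken after 8-minute incubation at ambient temperature. Luciferase turned over luciferin with 10 uM ATP in imidazole pH 7.2 buffer containing KCl, MgCl2, Tween 20 and BSA.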
VP16 counter: VP16 counterscreen qHTS for inhibitors of ROR gamma transcriptional activity | Drosophila S2 Gal4-VP16 UAS-luciferase, luminescence, 20 h | Potency, µM (doses to about 53.6 µM), for inactives: top-dose activity, negative = inhibition, usual class: inhibitors | 310,000 tested, 3.5% active | AID 2546, 2010;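 further: Gal4-VP16 expression switched on by copper sulfate through the metallothionein promoter; nearly all actives have a fitted effect of over 50% in size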
RORg inh: qHTS for inhibitors of ROR gamma transcriptional activity | 310,000 tested, 5.4% active | Drosophila S2 Gal4-RORgamma UAS-luciferase reporter, 20 h | Potency, µM (series often up to 53.6 µM), for inactives: top-dose activity change, negative = inhibition, actives largely listed as inhibitors | Nuclear receptor ROR-gamma (Mus musculus), P51450; further: nearly all actives have a fitted effect of over 60% in size
Target sequence (P51450 whole entry, looked up, the tested form may be a part): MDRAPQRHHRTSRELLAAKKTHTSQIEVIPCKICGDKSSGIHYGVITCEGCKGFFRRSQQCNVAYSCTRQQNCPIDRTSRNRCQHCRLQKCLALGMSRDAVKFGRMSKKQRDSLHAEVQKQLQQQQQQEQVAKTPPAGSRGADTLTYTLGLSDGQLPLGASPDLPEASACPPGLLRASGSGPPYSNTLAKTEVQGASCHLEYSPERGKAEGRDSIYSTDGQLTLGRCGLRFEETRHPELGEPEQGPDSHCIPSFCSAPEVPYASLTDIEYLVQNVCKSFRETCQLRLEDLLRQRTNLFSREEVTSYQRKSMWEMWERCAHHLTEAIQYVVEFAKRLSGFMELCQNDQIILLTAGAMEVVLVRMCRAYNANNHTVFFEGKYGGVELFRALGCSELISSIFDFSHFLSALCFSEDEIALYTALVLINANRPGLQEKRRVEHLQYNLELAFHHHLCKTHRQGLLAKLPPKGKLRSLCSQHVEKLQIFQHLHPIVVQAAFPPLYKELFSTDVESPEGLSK
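In this cell-based reporter format, copper sulfate (700 uM final) drives Gal4–ROR gamma fusion expression from a metallothionein promoter in Drosophila Schneider cells; compounds preincubated 1 hr, reporter read after 20 hr at ambient temperature.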
The depositor's hits bear a star; ? = inconclusive; . = no result given; [ ] = remark or other dose. Most compounds without a hit are left out; they make up all but 6.4% or so of the library. The call rests on the fitted dose curve; in most records, active means well fitted curve in the direction sought with a large enough effect; inconclusive means small, poorly fitted or top-dose-only effect, or another doubt; inactive means no such curve, though single readings can be large; an effect the other way counts as inactive or inconclusive. On the % scale 0 is the no-effect control and ±100 the full control effect; potency means the concentration at half of the fitted maximal effect.

SMILES	KinaseGlo FLuc	VP16 counter	RORg inh
COc1ccc(NC(=O)C(=O)Nc2cccc3ccccc23)c(OC)c1	.	-9%	-24%
C=CCc1ccc(OCCOCCN(C)C)c(OC)c1	15%	2%	-2%
CCOc1cc(C(=O)N2CCC3(CC2)NCCc2[nH]cnc23)cc(OCC)c1OCC	.	1%	-7%
COc1ccc2c(c1)CCc1c(C(=O)NCCc3ccc(OC)c(OC)c3)noc1-2	1%	-2%[0.365 µM]	-12%
CC(C)CNc1nc(C#N)nc(Nc2ccccc2)n1	.	-19%	.
Cc1ccc(S(=O)(=O)N/N=C/c2ccc(O)cc2O)cc1[N+](=O)[O-]	.	?	33%
COc1ccc(-c2nn(-c3ccccc3)cc2/C=N/NC(N)=S)cc1OC	1%	1µM*	1.1µM*
O=C(NCc1ccccc1)C1CC(=O)N(c2ccc(OCC(=O)N3CCOCC3)cc2)C1 (centres undefined)	.	-3%	12%
O=C(NCc1cccnc1)c1ccc(COc2ccc3c(c2)CCC3)o1	1%	20µM*	-110%
O=C(Nc1ccccc1)c1ccc(S(=O)(=O)N2CCCCC2)cc1	2%	?	?
CCC(=O)CC(NC(=O)OC)c1ccccc1 (centres undefined)	.	4%[10 µM]	-18%[10 µM]
CC1(C)CC2(CCO1)C(Nc1ccccc1)=NC(=S)N2c1ccccc1 (centres undefined)	.	3%	25%
CN1CCC[C@@H]1Cc1c[nH]c2ccc(CCS(=O)(=O)c3ccccc3)cc12	.	-1%	9%
Oc1cccc(C(Nc2nccs2)c2ccc3cccnc3c2O)c1 (centres undefined)	-2%	3.5µM*	1.4µM*
Cc1ccc(-n2c(=O)[nH]c3ncccc3c2=O)cc1	1%	-5%	-13%
CCCC(=O)NC(c1cccs1)c1cc([N+](=O)[O-])c2cccnc2c1O (centres undefined)	0%	4µM*	5.6µM*
O=S(=O)(c1ccccc1)N1CCN(C(=S)Nc2ccccc2)CC1	.	-5%	-15%
Oc1ccc(/C=N/N=C(c2ccccc2)c2ccccc2)c(O)c1O	5%	?	?
CCn1c2c(c(=N)c3c1CCC3)CCC2	1%	-29%	65%
CC(C)Oc1ccc(C(=O)NC2=NCCS2)cc1	-5%	1%[10 µM]	10µM*
CCN(CC)c1ccc(/C=N/NC(=S)NCc2ccccc2)cc1	-4%	4µM*	1.3µM*
Cc1ccc(Cl)c2sc(NC(=O)C3=COCCO3)nc12	.	17%	39%
CO[C@H]1COC(=O)[C@@H](CCSC)NC(=O)C/C=C\[C@@H](C)[C@H](OC)COC(=O)[C@@H](OCc2ccccc2)/C=C\[C@@H]1C	.	-6%[10 µM]	-1%[10 µM]
Cc1ccc(Cl)cc1NC(=S)NCCCSC1CCCCC1	-1%	?	2µM*
COc1ccc(/C=C/C(=O)N2CCN(C)CC2)cc1OC	.	2%	?
SMILES	KinaseGlo FLuc	VP16 counter	RORg inh
CCN(C(=O)CN1C(=O)/C(=C/c2ccccc2F)SC1=S)C1CCS(=O)(=O)C1 (centres undefined)	.	-10%	10µM*
O=C(CCCCl)NC(=S)Nc1ccc(N2CCOCC2)cc1	.	?	2.2µM*
Cc1nc(NC2CCCCC2)c2nc(-c3ccccc3)n(CCCN3CCCCC3C)c2n1 (centres undefined)	-2%	-4%	?
COc1cc2nc(SCc3ccc(C(F)(F)F)cc3)n(Cc3cccs3)c(=N)c2cc1OC	3%	?	13%
COc1cc(C2NC(=S)NC(c3ccccc3)=C2C(C)=O)cc(Br)c1OCC(N)=O (centres undefined)	1%	5%	-19%
CNC(=S)N/N=C(\C)c1cccc([N+](=O)[O-])c1	5%	4.5µM*	3.5µM*
CCCCCCC(=O)Cc1cc(OC)c(OC)cc1/C=C(/C(C)=O)C(=O)OC	.	-3%[10 µM]	-7%[10 µM]
CSC(=[SH+])N=N/C(=C1/C=CC=CN1)c1ccccn1.[Cu][Br]	-2%[7.66 µM]	.	.
COc1ccc(-c2nc(-c3ccc(O)cc3O)cs2)cc1OC	2%	?	-44%
CS(=O)(=O)c1ccc(CNC(=O)[C@H]2C[C@@H]2[C@H](NP(=O)(c2ccccc2)c2ccccc2)c2ccccc2)cc1	2%	-10%	24%
O=C(COc1ccc(Cl)cc1)NNC(=O)C(=O)NC1CCCCC1	.	2%	-11%
O=C(CSc1nc2nc3c(cc2c(=O)n1-c1ccccc1)CCCC3)Nc1ccccc1	-4%	-1%	-19%
CN(C)Cc1nc2c(c(=O)[nH]1)C1(CCCCC1)Cc1ccccc1-2	2%	5µM*	2.5µM*
COC(=O)N1[C@H]2CC[C@@]3(C)CC(=O)C[C@]1(C)C3c1ccccc12	1%	-10%	-20%
CNC(=O)COC(=O)[C@@H](Nc1ccc(S(=O)(=O)N2CCOCC2)cc1[N+](=O)[O-])C(C)C	-3%	5%	4%
COc1cccc(NC(=O)CCCn2nc(C)c3c(C)n(-c4ccccc4)nc3c2=O)c1	.	-8%	8%
CN=c1scc(-c2ccccc2F)n1/N=C/c1ccc(O)c(O)c1O	11µM*	-72%	?
CCCCN(CC)S(=O)(=O)c1ccc(C(=O)Nc2nnc(CSC)o2)cc1	5%	1µM*	0.71µM*
CCC(=O)OCCNc1cc(Sc2nccn2C)c2nonc2c1[N+](=O)[O-]	4%	4µM*	4.5µM*
Nc1[nH]c(N=NC(=O)c2ccccc2)c2ccccc12	-21%	?	8.9µM*
CSc1ccccc1NC(=O)C1CCCN(S(C)(=O)=O)C1 (centres undefined)	.	-2%	-4%
CCCC(=O)N(CCc1ccc(OC)cc1)Cc1nc2ccccc2c(=O)[nH]1	9%	?	10µM*
COc1cc2[nH]c(=S)nc(NCc3ccccn3)c2cc1OC	7%	3%	-23%
CCOc1ccccc1C(=O)Oc1cc(C)[nH]c(=O)c1[N+](=O)[O-]	.	-1%	-22%
COc1ccccc1/C=C\C(=O)NCC(=O)N/N=C/c1cccc(OC)c1O	.	7.1µM*	4.5µM*
SMILES	KinaseGlo FLuc	VP16 counter	RORg inh
CCC1(c2ccccc2)NC(=O)NC1=O (centres undefined)	.	-14%	18%
O=C(NC(=S)NCc1ccccc1)c1cccc(Cl)c1	.	7.1µM*	6.3µM*
Cc1nn(-c2ccccc2)c(=S)c2ccccc12	-3%	19%	-4%
NC(=O)C1CCN(CCS(=O)(=O)c2ccc(Cl)cc2)CC1	.	-7%	-9%
Oc1cccc(/C=N/Nc2cccc3cccnc23)c1	-16%	?	7.1µM*
CCN1CCN(C(=O)c2cc(COc3ccc4ncccc4c3)on2)CC1	-1%	?	-44%
S=C(NC1CCCCC1)N1CCCCC1	.	9%	-38%
Cc1ccc(C(=O)Nc2cc3[nH]c(=O)oc3cc2C)cc1	.	-10%	-2%
Cc1ccsc1/C=N/NS(=O)(=O)c1ccc([N+](=O)[O-])cc1	-1%	8%	-2%
CC1CC(C)(C)NC(=S)N1CCCC(=O)Nc1ccc(Br)cc1 (centres undefined)	1%	?	4µM*
